Measurements reported in PubChem BioAssay (NCI).
About 83,000 compounds went through this panel and 20% of them were active in at least one assay; those are over-represented in the sample as a whole.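 Results are percent growth after 48 hours of single-concentration exposure. 100 means growth as in untreated cells, lower positive values show inhibition; negative values down to -100 show cell death.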 Active and inactive are the calls of the source. How the source made its calls: active means growth percent below 10; inactive means the rest.

Experiments:
Test in all cases: NCI-60 one-dose screen, 48 h (100 = growth as untreated, 0 = no growth, -100 = all killed)
Details in all cases: 10 µM unless noted
NCI-H23 lung = test system: NCI-H23 lung
NCI-H226 lung = test system: NCI-H226 lung
NCI-H322M lung = test system: NCI-H322M lung
HOP-62 NSCLC = test system: HOP-62 NSCLC
NCI-H460 lung = test system: NCI-H460 lung
HOP-92 NSCLC = test system: HOP-92 NSCLC
NCI-H522 lung = test system: NCI-H522 lung
A549/ATCC NSCLC = test system: A549/ATCC NSCLC
786-0 renal = test system: 786-0 renal
COLO 205 colon = test system: COLO 205 colon

Measured: growth

O=C(N/N=C/c1ccc(Cl)o1)c1[nH]c2ccc(Br)cc2c1-c1ccccc1
inactive: NCI-H322M lung 26.3%
active: NCI-H23 lung -29.7% | NCI-H226 lung -42.1% | HOP-62 NSCLC -48.3% | NCI-H460 lung -70.8% | HOP-92 NSCLC 9.01% | NCI-H522 lung -59.8% | A549/ATCC NSCLC -23.2% | 786-0 renal -57.7% | COLO 205 colon -39.9%

Cn1cc(-c2cc(N)n3nc(-c4c[nH]c5ccc(Cl)cc45)cc3n2)c2cccnc21
active: NCI-H23 lung -75.7% | NCI-H226 lung -58.4% | NCI-H322M lung -83.6% | HOP-62 NSCLC -88.9% | NCI-H460 lung -47% | HOP-92 NSCLC -70.5% | NCI-H522 lung -82.1% | A549/ATCC NSCLC -77.2% | 786-0 renal -92.5% | COLO 205 colon -83.1%

CC1=NN(C2=NC(=O)C(CC(=O)Nc3ccccc3C(F)(F)F)S2)C(c2ccc(N(C)C)cc2)C1 (centres undefined)
inactive: NCI-H23 lung 72.6% | NCI-H226 lung 53.1% | NCI-H322M lung 76.1% | HOP-62 NSCLC 78.3% | NCI-H460 lung 39.6% | NCI-H522 lung 33.1% | A549/ATCC NSCLC 38.2% | 786-0 renal 61.4% | COLO 205 colon 63.5%
active: HOP-92 NSCLC 7.13%

CCOC(=O)/C(F)=C/C1CC1C1CCN(C(=O)OC(C)(C)C)CC1 (centres undefined)
inactive: NCI-H23 lung 93.8% | NCI-H226 lung 95.2% | NCI-H322M lung 102% | HOP-62 NSCLC 118% | NCI-H460 lung 98.1% | HOP-92 NSCLC 119% | NCI-H522 lung 104% | A549/ATCC NSCLC 78.4% | 786-0 renal 105% | COLO 205 colon 72.4%

CCCCNc1ccc2c3c(cccc13)C(=O)N(c1cccc(-c3nn(-c4ccccc4)cc3-c3nc4ccccc4s3)c1)C2=O
inactive: NCI-H23 lung 93.1% | NCI-H226 lung 83.5% | NCI-H322M lung 104% | HOP-62 NSCLC 107% | NCI-H460 lung 110% | HOP-92 NSCLC 100% | NCI-H522 lung 99.1% | A549/ATCC NSCLC 117% | 786-0 renal 101% | COLO 205 colon 109%

COc1ccc2c(c1)C(Sc1ccc(F)cc1)c1c(nc(N)c(C#N)c1N)O2 (centres undefined)
inactive: NCI-H23 lung 90.7% | NCI-H226 lung 90.9% | NCI-H322M lung 94.4% | HOP-62 NSCLC 111% | NCI-H460 lung 95.7% | HOP-92 NSCLC 116% | NCI-H522 lung 78.9% | A549/ATCC NSCLC 96.2% | 786-0 renal 80.7% | COLO 205 colon 104%

O=C(Nc1ccc(Cl)c(C(F)(F)F)c1)N1CCN(c2cc(-c3cn(-c4ccccc4)nc3-c3cccc(O)c3)ccn2)CC1
active: NCI-H23 lung -27.3% | NCI-H226 lung -16.2% | NCI-H460 lung 7.84% | HOP-92 NSCLC -2.61% | NCI-H522 lung -17.3% | 786-0 renal 8.51%
inactive: NCI-H322M lung 14.8% | HOP-62 NSCLC 14.5% | A549/ATCC NSCLC 14.7%

O=C(O)CC1S/C(=N/N=C/c2nc3ccccc3s2)NC1=O (centres undefined)
inactive: NCI-H23 lung 96.2% | NCI-H226 lung 101% | NCI-H322M lung 106% | HOP-62 NSCLC 108% | NCI-H460 lung 94.7% | HOP-92 NSCLC 136% | NCI-H522 lung 104% | A549/ATCC NSCLC 96% | 786-0 renal 80.9% | COLO 205 colon 135%

CCc1ccccc1NC(=O)N/C(N)=N/c1nc2ccccc2s1
inactive: NCI-H226 lung 22.5% | NCI-H322M lung 28.3% | NCI-H460 lung 39.5%
active: NCI-H23 lung -2.24% | HOP-62 NSCLC -14.9% | HOP-92 NSCLC -15.2% | NCI-H522 lung -53.5% | A549/ATCC NSCLC 9.65% | 786-0 renal -4.92% | COLO 205 colon -84.1%

COc1ccc2ccccc2c1/C=C1\SC(=Nc2ccc(O)cc2)NC1=O
active: NCI-H226 lung -5.11% | NCI-H522 lung -24% | COLO 205 colon -22.2%
inactive: NCI-H23 lung 19.3% | NCI-H322M lung 32.7% | HOP-62 NSCLC 23.8% | NCI-H460 lung 11.1% | HOP-92 NSCLC 18.3% | A549/ATCC NSCLC 11.5% | 786-0 renal 17.7%

O=C(c1cc2cc(OCCCN3CCC3)ccc2[nH]1)N1C[C@@H](CCl)c2c1cc(OCc1ccccc1)c1ccccc21
active: NCI-H23 lung -73.4% | NCI-H226 lung -4.57% | NCI-H322M lung -23.5% | HOP-62 NSCLC -44% | NCI-H460 lung -60.1% | HOP-92 NSCLC -18.7% | NCI-H522 lung -70.1% | A549/ATCC NSCLC -18.5% | 786-0 renal -86.1% | COLO 205 colon -84.5%

C[C@H](NC(=O)c1ccc2c(-c3ccc(C(F)(F)F)cc3)cccc2c1)c1ccccn1
inactive: NCI-H23 lung 70.7% | NCI-H226 lung 28.3% | NCI-H322M lung 50.8% | HOP-62 NSCLC 77.3% | NCI-H460 lung 42.5% | HOP-92 NSCLC 25.5% | NCI-H522 lung 16.9% | A549/ATCC NSCLC 39.6% | 786-0 renal 44.3% | COLO 205 colon 61.6%

COc1cc(C2CC(c3cc(OC)c(OC)c(OC)c3)=Nc3c(N)nc(N)nc3N2)ccc1Oc1nc(Nc2ccc(F)cc2)nc(N(C)C)n1 (centres undefined)
inactive: NCI-H23 lung 89.8% | NCI-H226 lung 106% | NCI-H322M lung 94.4% | HOP-62 NSCLC 99.9% | NCI-H460 lung 42.8% | HOP-92 NSCLC 38.1% | NCI-H522 lung 56.8% | A549/ATCC NSCLC 52.9% | 786-0 renal 36.6% | COLO 205 colon 73.9%
